# In PubChem BioAssay AID1851 (National Center for Advancing Translational Sciences (NCATS), 2009):
# In all, about 16,000 compounds went through this assay and about 5,700 (36%) were called active. Not shown: some 24% with an inconclusive outcome. The call rests on the fitted dose curve; in most records, active means well fitted curve in the direction sought with a large enough effect; inconclusive means small, poorly fitted or top-dose-only effect, or effect the other way; inactive means no such curve, though single readings can be large or run the other way. The list shows a part of the results.
# Target: Cytochrome P450 1A2 (Homo sapiens) (UniProt P05177)
# Test: Cytochrome panel assay with activity outcomes
# Conditions: recombinant CYP, pro-luciferin dealkylation, luminescence, p450-cyp1a2; series mostly up to 57.1 µM
# On the % scale 0 is the no-effect control and ±100 the full control effect.
# Cytochrome P450 1A2 (Homo sapiens), sequence (P05177 whole entry, looked up): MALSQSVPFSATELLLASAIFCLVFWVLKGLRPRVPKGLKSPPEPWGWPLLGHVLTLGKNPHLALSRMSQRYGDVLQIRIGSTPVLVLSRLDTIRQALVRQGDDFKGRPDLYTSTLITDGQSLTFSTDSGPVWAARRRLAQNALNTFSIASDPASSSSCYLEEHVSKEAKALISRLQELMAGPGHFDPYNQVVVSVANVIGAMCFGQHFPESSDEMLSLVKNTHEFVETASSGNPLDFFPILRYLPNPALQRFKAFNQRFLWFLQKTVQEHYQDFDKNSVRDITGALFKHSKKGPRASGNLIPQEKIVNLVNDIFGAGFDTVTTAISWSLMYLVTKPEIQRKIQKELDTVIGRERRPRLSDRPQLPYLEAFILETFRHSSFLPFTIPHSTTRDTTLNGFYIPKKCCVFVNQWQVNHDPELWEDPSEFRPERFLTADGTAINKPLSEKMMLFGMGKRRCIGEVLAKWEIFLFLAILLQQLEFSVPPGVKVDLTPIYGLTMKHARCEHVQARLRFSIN
SMILES,AC50,"activity, negative = inhibition"
C/C(O)=C\c1nc2ccccc2oc1=O,inactive,
Cn1c(=O)c(-c2cccs2)nc2cnc(N3CCNCC3)nc21,10 µM (active),
COC(=O)C(C(=O)OC)C(C[N+](=O)[O-])c1ccc(OC)c(OC)c1 (centres undefined),inactive,
COc1ccc(CNc2cc(-c3ccoc3)ncn2)c(OC)c1,15.8 µM (active),
O=C(O)c1ccc(C(=O)c2ccccc2)c(C(=O)O)c1,,3.14% [at 2.29 µM] (inactive)
O=C1C(C2=NC(C(=O)O)C3C(=O)N(c4ccc(Cl)cc4)C(=O)C23)=C(O)c2ccccc21 (centres undefined),inactive,
COc1cccc(Cn2c(=O)cnc3cnc(N(C)C)nc32)c1,6.31 µM (active),
COc1ccc(C(=O)N2CCC3(CCCN(C)C3)CC2)cc1,inactive,
Cc1c(C)c2c(c(C)c1O)CC[C@@](C)(CCC[C@@H](C)CCC[C@@H](C)CCCC(C)C)O2,inactive,
CC(C)(C)n1nc2c(c1NC(=O)c1ccc(S(=O)(=O)N3CCCCC3)cc1)CS(=O)C2 (centres undefined),inactive,
Cn1nc(C(F)(F)F)c(/C=N/OC(=O)c2ccccc2Cl)c1SCc1ccc(Cl)cc1,2.82 µM (active),
COc1ccc(CC(=O)NCCN2CCCC2)cc1,inactive,
Cc1noc(NS(=O)(=O)c2ccc(NC(=O)c3ccc(Br)o3)cc2)c1C,inactive,
O=C(c1ccccc1)[C@@H]1O[C@H]1c1ccc(-c2ccccc2)cc1,6.31 µM (active),
Cc1ccc(CNCC(O)(c2ccc(F)cc2)c2ccc(F)cc2)cc1,inactive,
CCC[C@@H]1C[C@@]1(CCC)C(NC(=O)c1ccccc1)c1cccc(Cl)c1 (some centres undefined),inactive,
O=c1oc2ccccc2cc1-c1csc(NN=C2CCCCC2)n1,0.891 µM (active),
COc1ccc(O[C@H]2C=C[C@@H](c3ccccc3)O[C@H]2COC(=O)CC/C(C)=N/O[C@@H]2O[C@H](COC(C)=O)[C@H](OC(C)=O)[C@H](OC(C)=O)[C@H]2OC(C)=O)cc1,,7.86% [at 11.4 µM] (inactive)
COC(=O)CNC(c1ccccc1Cl)c1cc(Br)ccc1NC(=O)CCN1CCOCC1 (centres undefined),inactive,
CCC(C)n1nnc2c(=O)oc3ccccc3c21 (centres undefined),0.708 µM (active),
CCCC/C=C/C(NC(=O)Oc1cccc(C(F)(F)F)c1)c1ccccc1 (centres undefined),2.51 µM (active),
C/C=C\C(=O)N(CC)c1ccccc1C,inactive,
O=C(NCC(=O)N(c1ccccc1)C(C(=O)NC1CCCC1)c1cccnc1)c1cccs1 (centres undefined),inactive,
O=c1c(-c2cc(F)cc(F)c2)nc2cncnc2n1C1CC1,1.26 µM (active),
Cc1cc(C)c(C#N)c(SCC(=O)c2ccc(Cl)cc2Cl)n1,2.24 µM (active),

SMILES,AC50,"activity, negative = inhibition"
CN1CCN(c2ncc3nc(CCc4ccccc4)c(=O)n(Cc4ccc(F)cc4)c3n2)CC1,inactive,
Cc1cc(C)cc(-n2c(C)cc(C=C(C#N)C#N)c2C)c1,inactive,
CN1CCN(CCCBr)CC1,,-20.9% [at 11.4 µM] (inactive)
Cc1ccc(S(N)(=O)=O)cc1NC(=O)/C=C/c1cccs1,12.6 µM (active),
CSCC[C@H](NC(=O)CC(C)(C)C)c1nc2ccccc2[nH]1,inactive,
C=CCOc1ccc(CNC(C)(C)CO)cc1OCC,inactive,
CCOC(=O)N1CCC(NC(=O)CSCc2cnn(-c3ccccc3)c2-n2cccc2)CC1,inactive,
Cc1nc2ccccc2nc1SCC(=O)N1CCC(C)CC1,3.55 µM (active),
Cc1nn(CCc2n[nH]c(=S)n2-c2ccc(F)c(Cl)c2)c(C)c1[N+](=O)[O-],inactive,
COc1ccc(-c2ccc(N)[n+](CCCC(=O)O)n2)cc1,inactive,
CCC(=O)NNc1cc(=O)c2c(=O)n(C)c(=O)n(C)c2[nH]1,2.82 µM (active),
Cn1c(=O)c2[nH]c(CCC(=O)O)nc2n(C)c1=O,,-3.23% [at 11.4 µM] (inactive)
C[C@@H](c1ccccc1)N1C(=O)[C@H]2[C@H]3[C@H](O)[C@H](O)C/C(=N/OC[C@@H](O)COCc4ccco4)[C@@H]3CC[C@@H]2C1=O,,-14.6% [at 11.4 µM] (inactive)
Cc1ccc(C)c(S(=O)(=O)N2CCC(c3nc4c(nnn4Cc4ccc(F)cc4)c(=O)[nH]3)CC2)c1,inactive,
C[C@H](N[C@@H](C)COc1ccccc1)[C@H](O)c1ccc(O)cc1,5.01 µM (active),
COc1ccc(Oc2ncc3nc(-c4ccc(F)cc4)c(=O)n(C)c3n2)cc1,2 µM (active),
O=C(/C=C\c1ccc(O)c(O)c1)O[C@@H]1C[C@](O)(C(=O)O)C[C@@H](O)[C@@H]1O,inactive,
Nc1cc2c(nc3c4ccccc4c(N)cc3[n+]2-c2cccc3ccccc23)c2ccccc12 (tested in a mixture with another compound),1.26 µM (active),
CN(C)c1ncc2nc(CCc3ccccc3)c(=O)n(Cc3cccs3)c2n1,1.58 µM (active),
Cc1ccc(NC2c3ncccc3C(=O)N2Cc2ccc(F)cc2)cc1 (centres undefined),11.2 µM (active),
COc1ccc(O[C@H]2C=C[C@@H](c3ccccc3)O[C@@H]2CO/N=C(\C)CCN2CCc3nc(-c4ccccc4)c(-c4ccccc4)cc3C2)cc1,,-6.98% [at 11.4 µM] (inactive)
CC(C)(O)C#Cc1ccc(C(=O)NCc2cccs2)s1,15.8 µM (active),
Oc1oc(-c2ccccc2)nc1C=Nc1ccccc1,0.316 µM (active),
O=C1c2cccc3c(Nc4ccccc4Cl)c([N+](=O)[O-])cc(c23)C(=O)N1CCO,1.78 µM (active),
COc1cc(/C=N\Nc2nc3ccccc3[nH]2)cc(OC)c1OC,10 µM (active),

SMILES,AC50,"activity, negative = inhibition"
COc1cc(CC(=O)O)c(C(C)=O)cc1OC,inactive,
COc1ccc(NC(=O)C2CCN(C(=O)c3cccs3)CC2)c(OC)c1,inactive,
CCCCOC(OCCCC)[C@H](O)CSc1ccc2ccccc2c1,,-1.2% [at 11.4 µM] (inactive)
COc1cccc(Cn2c(=O)c(-c3cc(F)cc(F)c3)nc3cnc(N(C)C)nc32)c1,inactive,
O=C(c1ccncc1)N1CCC2(CCCN(C(c3ccccc3)c3ccccc3)C2)CC1,0.2 µM (active),
Cc1ccc(NCC(=O)N/N=C/c2ccc(OC(=O)c3ccco3)cc2)cc1,7.08 µM (active),
Cc1ccc(NC(=O)Nc2ncccc2C)cc1,3.55 µM (active),
CCOC(=O)Cn1c(-c2ccccc2)nc2ccccc2c1=O,0.447 µM (active),
Nc1nc(SC/C=C\c2ccccc2)c2[nH]cnc2n1,5.01 µM (active),
C[C@@H](C(=O)Nc1ccc2ccccc2c1)[C@H]1C[C@]1(C)[C@H](NS(=O)(=O)c1ccc2ccccc2c1)c1ccccc1,inactive,
CC(C)(C)NS(=O)(=O)c1ccc(NC(=O)C(Sc2ccccc2)c2ccccc2)cc1 (centres undefined),inactive,
CC(C)(C)NC(=S)Nc1ccc(Nc2ccccc2)cc1,14.1 µM (active),
CCCCCCCCCCCCCC(=O)O[C@H](CC(=O)O)C[N+](C)(C)C,inactive,
COc1ccc2c(Cl)c(C(=O)NCCCn3ccnc3)sc2c1Cl,0.631 µM (active),
COc1ccccc1-c1nc(N2CCN(C)CC2)c2ccccc2n1,12.6 µM (active),
Cc1cc(N)c2ccccc2[n+]1CCCCCCCCCCCCCC[n+]1c(C)cc(N)c2ccccc21,inactive,
COc1ccc(CNc2ncncc2-c2cccnc2)c(OC)c1,3.16 µM (active),
O=C(CCCCn1c(=S)[nH]c2ccsc2c1=O)NCc1ccco1,1.26 µM (active),
CC(=O)Nc1ccnc(-c2cccnc2)n1,2.51 µM (active),
COc1ccccc1N1CCN(CCCCNS(=O)(=O)c2cccc3c(N(C)C)cccc23)CC1,inactive,
COc1ccc(C2/C(=C(/O)c3ccc(Cl)cc3)C(=O)C(=O)N2CCN2CCOCC2)c(OC)c1 (centres undefined),inactive,
COC(=O)N1CCC2(CCCN(Cc3ccccc3)C2)CC1,inactive,
Cc1ccc(S(=O)(=O)CCCS(=O)(=O)c2ccc(C)cc2)cc1,inactive,
CN(C)C(=O)c1ccc(-c2cncnc2NCc2cccs2)cc1,20 µM (active),
C/C(=N\NC(=O)c1cccc(F)c1)c1ccc(Br)s1,0.631 µM (active),

SMILES,AC50,"activity, negative = inhibition"
COc1ccc(NC(C)=O)cc1NC(=O)CN1CCN(CC(=O)Nc2ccccc2Cl)CC1,inactive,
CCN(CC)S(=O)(=O)c1cc(C(=O)OC)ccc1Cl,22.4 µM (active),
COC(=O)N1CCC2(CCN(Cc3nccs3)CC2)CC1,inactive,
Cc1[nH]c2c(C)ccc(C)c2c1CC(=O)O,3.16 µM (active),
COc1cc(CNCCc2c[nH]c3ccccc23)ccc1OCc1ccccc1F,25.1 µM (active),
CCCCNC(=O)C1CC(=O)N(CCC(C)C)C1 (centres undefined),inactive,
Cc1c(C(=O)O)nc(/C=C\C(=O)O)[nH]c1=O,,-6.61% [at 11.4 µM] (inactive)
OCCCN=C1CCCCC1,,-9.6% [at 11.4 µM] (inactive)
CNC(=O)c1ccc(-c2sc3nc(N4CCOCC4)c4c(c3c2N)CC(C)(C)OC4)o1,inactive,
N[C@H](C(=O)O)c1ccc(C(=O)O)cc1,inactive,
Cc1cccc(CNc2ccnc(-c3cccc(C#N)c3)n2)c1,0.398 µM (active),
CCNc1ncc2nc(-c3ccc(Cl)cc3)c(=O)n(Cc3cccc(OC)c3)c2n1,inactive,
CC(C)C(C(=O)NCC1CCCO1)N(Cc1ccco1)C(=O)CNS(=O)(=O)c1ccc(F)cc1 (centres undefined),inactive,
CCOC(=O)c1ccc(NC(=O)CC2NCCNC2=O)cc1 (centres undefined),inactive,
COC(=O)N1CCC2(CC1)CN(c1ccncc1)C2,inactive,
CCCCC1(C)OC(=O)C(=Cc2ccc(N(CC)CC)cc2)C(=O)O1 (centres undefined),5.01 µM (active),
CCN(CC)CCCN(Cc1cc2ccc(C)c(C)c2[nH]c1=O)C(=O)NC1CCCCC1,inactive,
O=C(O)CN(CCN(CC(=O)O)CC(=O)O)CCN(CC(=O)O)CC(=O)O,inactive,
COC(=O)c1cc(-c2ccccc2)sc1NC(=O)CN1C(=O)c2ccccc2C1=O,0.708 µM (active),
COc1ccc2cc(CCC(C)=O)ccc2c1,0.398 µM (active),
c1cncc(-c2cncnc2NCc2cccs2)c1,0.316 µM (active),
Cc1ccc(/C=C/c2ccc(=O)n(Cc3ccc(Cl)cc3Cl)n2)cc1,10 µM (active),
CCCCN(C(=O)NC(=O)Nc1ccccc1OCC)S(C)(=O)=O,20 µM (active),
COCCn1c(=O)c(C)nc2cnc(Oc3ccc(OC)cc3)nc21,15.8 µM (active),
